# Measured values: PubChem BioAssay (Tox21)
# Unmarked numbers belong to inactive results. Results filed as inconclusive are left out. Where a call stands in place of a potency, no number is given. The source made the active and inactive calls. Unless noted, calls follow the shape of the dose curve; as a rule, active = well fitted curve in the direction sought with a large enough effect in the repeat runs; inconclusive = weak or mixed curves; inactive = no such curve, though single readings can be large; an effect the other way counts as inactive or inconclusive.
# Key:
# [1] = qHTS assay to identify small molecule antagonists of the estrogen related receptor (ERR) signaling pathway from Tox21 library - cell viability counter screen (AID 1224834); also: nearly all actives have a fitted effect of over 30% in size
# In short: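 ERR reporter cells, 2,000 per well, rested 6 h, then exposed to compound in DMSO for 17.5 hours at 37 C. Viability read as fluorescence after 30 min with CellTiter-Fluor.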
# [2] = molecular target: Luciferin 4-monooxygenase (Photinus pyralis) (UniProt P08659); assay: qHTS assay to identify small molecule inhibitors of firefly luciferase (AID 1224835); also: series mostly up to about 120 µM; nearly all actives have a fitted effect of over 25% in size
# Luciferin 4-monooxygenase (Photinus pyralis), sequence (P08659 whole entry, looked up): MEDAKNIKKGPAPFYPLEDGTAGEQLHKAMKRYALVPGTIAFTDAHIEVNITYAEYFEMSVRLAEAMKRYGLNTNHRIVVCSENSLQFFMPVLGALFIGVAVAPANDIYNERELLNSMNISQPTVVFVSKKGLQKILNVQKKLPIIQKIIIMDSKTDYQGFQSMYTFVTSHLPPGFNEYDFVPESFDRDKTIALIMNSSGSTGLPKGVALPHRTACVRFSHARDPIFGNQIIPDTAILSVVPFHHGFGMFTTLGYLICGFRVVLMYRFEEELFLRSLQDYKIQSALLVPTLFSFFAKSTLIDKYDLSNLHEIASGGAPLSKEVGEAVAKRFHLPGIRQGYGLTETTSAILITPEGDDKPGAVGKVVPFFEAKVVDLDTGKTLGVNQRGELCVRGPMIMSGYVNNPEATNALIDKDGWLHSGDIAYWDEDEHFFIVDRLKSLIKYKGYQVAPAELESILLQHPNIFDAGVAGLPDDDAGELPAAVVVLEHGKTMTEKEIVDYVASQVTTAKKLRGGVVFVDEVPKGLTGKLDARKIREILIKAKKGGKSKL
# In short: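 Quantitative HTS format; KM concentrations of both substrates. Purified P. pyralis FLuc activity quantified from luminescence images.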
# [3] = qHTS assay to identify small molecule agonists of the constitutive androstane receptor (CAR) signaling pathway - cell viability counter screen (AID 1224836); also: series mostly up to about 92 µM; nearly all actives have a fitted effect of over 45% in size
# In short: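 Compound titrations (15 concentrations) went onto HepG2-CYP2B6-hCAR cells 4 h after seeding, alongside PK11195 at a final 0.75 uM; a 23 h, 37 C/5% CO2 incubation preceded CellTiter-Fluor viability measurement.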
# [4] = qHTS assay to identify small molecule antagonists of the constitutive androstane receptor (CAR) signaling pathway - cell viability counter screen (AID 1224837); also: series mostly up to about 92 µM; nearly all actives have a fitted effect of over 45% in size
# In short: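 HepG2 cells stably carrying hCAR and CYP2B6-2.2kb reporter, stimulated with 50 nM CITCO and compounds at 15 concentrations for 23 h at 37 C. Viability measured by CellTiter-Fluor fluorescence.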
# [5] = molecular target: Nuclear receptor subfamily 1 group I member 3 (Homo sapiens) (UniProt Q14994); assay: qHTS assay to identify small molecule antagonists of the constitutive androstane receptor (CAR) signaling pathway (AID 1224838); also: nearly all actives have a fitted effect of over 40% in size
# Nuclear receptor subfamily 1 group I member 3 (Homo sapiens), sequence (Q14994 whole entry, looked up): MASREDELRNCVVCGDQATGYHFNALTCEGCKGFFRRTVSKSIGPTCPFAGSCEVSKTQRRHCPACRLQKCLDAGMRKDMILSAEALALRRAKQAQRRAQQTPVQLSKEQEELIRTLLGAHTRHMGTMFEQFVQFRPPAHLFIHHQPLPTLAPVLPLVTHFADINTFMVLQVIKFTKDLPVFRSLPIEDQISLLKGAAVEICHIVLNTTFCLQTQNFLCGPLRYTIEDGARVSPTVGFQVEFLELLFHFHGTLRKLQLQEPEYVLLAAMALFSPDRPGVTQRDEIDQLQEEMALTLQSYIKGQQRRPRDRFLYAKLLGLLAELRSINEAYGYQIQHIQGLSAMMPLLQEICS
# In short: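 HepG2 cells stably carrying hCAR and a CYP2B6-2.2kb luciferase reporter, seeded 4 hrs before compound (15 concentrations). Stimulated with 50 nM CITCO for 24 hr at 37 C. ONE-Glo luminescence read after 30 min at room temperature.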
# [6] = molecular target: Nuclear receptor subfamily 1 group I member 3 (Homo sapiens) (UniProt Q14994); assay: qHTS assay to identify small molecule agonists of the constitutive androstane receptor (CAR) signaling pathway (AID 1224839); also: series mostly up to about 92 µM; nearly all actives have a fitted effect of over 15% in size
# In short: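 In this screen, CAR-driven CYP2B6 promoter activity is measured by luminescence in HepG2-CYP2B6-hCAR cells after 24 h with test compounds and 0.75 uM PK11195 (final concentration).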
# [7] = qHTS assay to identify small molecule antagonists of the estrogen related receptor signaling pathway with the pleiotropic PPARgamma coactivator (PGC) from Tox21 10K library - cell viability counter screen (AID 1224840; active = well fitted cell-killing curve with a large enough effect in the repeat runs, not every such curve was filed as active; also: nearly all actives have a fitted effect of over 40% in size)
# In short: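 PGC/ERR cells (2,000/well) plated 6 h, then compound-treated for 17.5 h at 37 C. Viability measured by CellTiter-Fluor fluorescence after 30 min at 37 C, multiplexed with the pathway assay.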
# [8] = molecular target: Thyrotropin receptor (Homo sapiens) (UniProt P16473); assay: qHTS assay to identify small molecule agonists of the thyroid stimulating hormone receptor (TSHR) signaling pathway (AID 1224843; calls by dose curve; also: nearly all actives have a fitted effect of over 45% in size)
# Thyrotropin receptor (Homo sapiens), sequence (P16473 whole entry, looked up): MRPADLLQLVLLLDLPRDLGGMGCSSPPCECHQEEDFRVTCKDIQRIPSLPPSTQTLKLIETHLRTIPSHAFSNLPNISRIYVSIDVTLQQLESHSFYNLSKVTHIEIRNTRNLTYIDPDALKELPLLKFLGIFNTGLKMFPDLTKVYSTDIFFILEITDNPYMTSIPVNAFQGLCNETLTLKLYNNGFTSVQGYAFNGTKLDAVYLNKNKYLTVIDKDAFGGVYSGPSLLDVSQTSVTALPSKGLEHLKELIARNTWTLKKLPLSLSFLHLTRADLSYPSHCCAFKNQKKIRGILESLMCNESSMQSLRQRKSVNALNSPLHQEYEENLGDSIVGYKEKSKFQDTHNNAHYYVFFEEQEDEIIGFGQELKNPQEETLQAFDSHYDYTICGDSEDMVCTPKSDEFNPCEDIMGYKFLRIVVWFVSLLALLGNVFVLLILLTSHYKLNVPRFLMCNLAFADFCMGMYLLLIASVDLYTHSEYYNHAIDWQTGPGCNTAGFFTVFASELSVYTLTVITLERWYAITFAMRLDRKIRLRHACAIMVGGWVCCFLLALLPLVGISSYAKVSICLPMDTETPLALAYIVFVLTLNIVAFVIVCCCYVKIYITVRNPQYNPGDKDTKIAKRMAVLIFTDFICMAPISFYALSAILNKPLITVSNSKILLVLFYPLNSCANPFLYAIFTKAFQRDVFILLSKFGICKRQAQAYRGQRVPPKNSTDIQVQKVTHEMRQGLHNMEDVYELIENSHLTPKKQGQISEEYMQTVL
# In short: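 TSHR-expressing HEK293 cells (800 per well) were exposed to compounds for 30 min at room temperature. cAMP was then detected by HTRF competition with cAMP-d2 and anti-cAMP cryptate, read after 1 h at room temperature. Fifteen concentrations, triplicate.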
# [9] = qHTS assay to identify small molecule agonists of the hypoxia (HIF-1) signaling pathway - cell viability counter screen (AID 1224844; calls by dose curve; also: nearly all actives have a fitted effect of over 50% in size)
# In short: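 HRE-bla ME-180 cells, 2,000/well in 0.5% dialyzed FBS medium, treated 17 h at 37C with compounds. Viability read in the same wells as the bla reporter, by CellTiter-Glo luminescence after 30 min at room temperature.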
# [10] = qHTS assay to identify small molecule agonists of H2AX (AID 1224845; active = well fitted activation curve with a large enough effect in the signal ratio in the repeat runs, not every such curve was filed as active; the % refers to the signal ratio)
# In short: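 Wild-type CHO-K1 cells plated overnight, then exposed 3 hr at 37C to compounds at 15 concentrations (0.76% DMSO). Lysed, then HTRF anti-pH2AX(S139)-cryptate/anti-H2AX-d2 detection after 24 hr at room temperature; emissions 665 and 620 nm.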
# [11] = qHTS assay to identify small molecule agonists of the hypoxia (HIF-1) signaling pathway (AID 1224846; active = well fitted activation curve with a large enough effect in the signal ratio in the repeat runs, not every such curve was filed as active; the % refers to the signal ratio)
# In short: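 HRE-bla ME-180 beta-lactamase reporter cells in medium with 0.5% dialyzed FBS, pre-incubated 5 h then exposed to compounds 17 h at 37C, 5% CO2; reporter induction read with CCF4-AM FRET substrate.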
# [12] = qHTS assay to identify small molecule agonists of H2AX - cell viability counter screen (AID 1224847; calls by dose curve; also: top concentration of the series differs between compounds; nearly all actives have a fitted effect of over 30% in size)
# In short: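 Read-out: CellTiter-Glo luminescence, 30 min RT. Cells: wild-type CHO-K1, 1000/well, 10% FBS, plated overnight at 37C. Treatment: 15 concentrations, 3 hr, 37C, 0.76% DMSO.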
# [13] = qHTS RealTime-Glo MT Cell Viability Assay in HepG2 cells - 24 hour (AID 1224867); also: nearly all actives have a fitted effect of over 50% in size
# In short: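 Viability was tracked continuously by NanoLuc luminescence from prosubstrate reduced by living HepG2 cells, at successive time points over 40 h of compound exposure. Cells with reagent were preincubated 5 h at 37 °C before compound addition.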
# [14] = qHTS RealTime-Glo MT Cell Viability Assay in HEK293 cells - 32 hour (AID 1224868); also: nearly all actives have a fitted effect of over 50% in size; also: potency is read from the fitted curve at half-maximal effect; as to activity change, negative = cytotoxic: top concentration of the series differs between compounds
# In short: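 Viability tracked continuously by luminescence as live cells reduce a prosubstrate for NanoLuc; HEK293 cells preincubated 5 h, compound-treated at 37 C, and read at 0, 8, 16, 24, 32 and 40 h.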
# [15] = A CellTox Green Cytotoxicity Assay to monitor cytotoxicity in HEK293 cells - 0 hour (AID 1224869); also: nearly all actives have a fitted effect of over 50% in size
# In short: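 HEK293 cells, 600/well, were preincubated 5 hours and then exposed to compounds at 37 C for up to 40 hours. A cell-impermeant cyanine dye staining dead-cell DNA was read by fluorescence at 0, 8, 16, 24, 32 and 40 h time points.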
smiles,measurement,setting,value
CCOC(=O)c1c(N)sc2c1CCN(Cc1ccccc1)C2,Potency,[1],inactive
same,Potency,[2],inactive
same,Potency,[3],inactive
same,Potency,[4],inactive
same,Potency,[5],inactive
same,Potency,[6],inactive
same,Potency,[7],inactive
same,Potency,[8],inactive
same,Potency,[9],inactive
same,Potency,[10],inactive
same,outcome,[11],inactive
same,Potency,[12],inactive
same,Potency,[13],inactive
same,Potency,[14],21.3 µM (active)
same,Potency,[15],inactive
CCCCCCCCCCCCCCN(C)C,"viability change, negative = cytotoxic",[1],-1.07% [at 19 µM]
same,"activity change, negative = inhibition",[2],-3.07% [at 23.6 µM]
same,"viability change, negative = cytotoxic",[3],5.26% [at 19 µM]
same,"activity change, negative = cytotoxicity",[4],-1.86% [at 19 µM]
same,"activity, negative = inhibition",[5],21.5% [at 19 µM]
same,activation,[6],-0.414% [at 19 µM]
same,"viability change, negative = cytotoxic",[7],-1.6% [at 19 µM]
same,"activity change, negative = cytotoxicity",[9],-7.12% [at 15.8 µM]
same,activation (H2AX phosphorylation),[10],0.821% [at 31.6 µM]
same,activation,[11],-0.0233% [at 15.8 µM]
same,"activity change, negative = cytotoxicity",[12],0.248% [at 31.6 µM]
same,"activity change, negative = cytotoxicity",[13],1.14% [at 15.8 µM]
same,"activity change, negative = cytotoxic",[14],-30.2% [at 15.8 µM]
same,cytotoxicity,[15],-21.7% [at 15.8 µM]
Cc1ccc(N(CCO)CCO)cc1,Potency,[1],inactive
same,Potency,[2],inactive
same,Potency,[3],inactive
same,Potency,[4],inactive
same,Potency,[5],inactive
same,Potency,[6],inactive
same,Potency,[7],inactive
same,Potency,[8],inactive
same,Potency,[9],inactive
same,Potency,[10],inactive
same,outcome,[11],inactive
same,Potency,[12],inactive
same,Potency,[13],inactive
same,Potency,[14],inactive
same,Potency,[15],inactive
NC(=O)CCCCC(N)=O,Potency,[1],inactive
same,Potency,[2],inactive
same,Potency,[3],inactive
same,Potency,[4],inactive
same,Potency,[5],inactive
same,Potency,[6],inactive
same,Potency,[7],inactive
same,Potency,[8],inactive
same,Potency,[9],inactive
same,Potency,[10],inactive
same,outcome,[11],inactive
same,Potency,[12],inactive
same,Potency,[13],inactive
same,Potency,[14],inactive
same,Potency,[15],inactive
CCCCCCC(CO)CCCC (configuration not stated),Potency,[1],inactive
same,Potency,[2],inactive
same,Potency,[3],inactive
same,Potency,[4],inactive
same,Potency,[5],inactive
same,Potency,[6],inactive
same,Potency,[7],inactive
same,Potency,[8],inactive
same,Potency,[9],inactive
same,Potency,[10],inactive
same,outcome,[11],inactive
same,Potency,[12],inactive
same,Potency,[13],inactive
same,Potency,[14],inactive
same,Potency,[15],inactive
CC(=O)C(C)=O,Potency,[1],inactive
same,Potency,[2],inactive
same,Potency,[3],inactive
same,Potency,[4],inactive
same,Potency,[5],inactive
same,Potency,[6],inactive
same,Potency,[7],inactive
same,Potency,[8],inactive
same,Potency,[9],inactive
same,Potency,[10],inactive
same,Potency,[12],inactive
same,Potency,[13],inactive
same,Potency,[14],inactive
same,Potency,[15],inactive
O=C1OC(=O)c2c(Br)c(Br)c(Br)c(Br)c21,Potency,[1],inactive
same,Potency,[2],inactive
same,Potency,[3],inactive
same,Potency,[4],inactive
same,Potency,[5],inactive
same,Potency,[6],inactive
same,Potency,[7],inactive
same,Potency,[8],inactive
same,Potency,[9],inactive
same,outcome,[11],inactive
same,Potency,[12],inactive
same,Potency,[13],inactive
same,Potency,[14],inactive
same,Potency,[15],inactive
CCN(CC)CCNC(=O)c1cc(Cl)c(N)cc1OC,Potency,[1],inactive
same,Potency,[2],inactive
same,Potency,[3],inactive
same,Potency,[4],inactive
same,Potency,[5],inactive
same,Potency,[6],inactive
same,Potency,[7],inactive
same,Potency,[8],inactive
same,Potency,[9],inactive
same,Potency,[10],inactive
same,Potency,[12],inactive
same,Potency,[13],inactive
same,Potency,[14],inactive
same,Potency,[15],inactive
O=C1[C@@H]2[C@H]3CC[C@H](C3)[C@@H]2C(=O)N1CCCCN1CCN(c2ncccn2)CC1,Potency,[1],inactive
same,Potency,[2],inactive
same,Potency,[3],inactive
same,Potency,[4],inactive
same,Potency,[5],inactive
same,Potency,[6],inactive
same,Potency,[7],inactive
same,Potency,[9],inactive
same,Potency,[10],inactive
same,outcome,[11],inactive
same,Potency,[12],inactive
same,Potency,[13],inactive
same,Potency,[14],inactive
same,Potency,[15],inactive
CNC1CCCN(c2c(F)cc3c(=O)c(C(=O)O)cn(C4CC4)c3c2OC)C1 (configuration not stated),Potency,[1],inactive
same,Potency,[2],inactive
same,Potency,[3],inactive
same,Potency,[4],inactive
same,Potency,[5],inactive
same,Potency,[6],inactive
same,Potency,[7],inactive
same,Potency,[8],inactive
same,Potency,[9],inactive
same,Potency,[10],inactive
same,outcome,[11],inactive
same,Potency,[12],inactive
same,Potency,[13],inactive
same,Potency,[14],inactive
same,Potency,[15],inactive
CCSC(=O)N(CC)CC,Potency,[1],inactive
same,Potency,[2],inactive
same,Potency,[3],inactive
same,Potency,[4],inactive
same,Potency,[5],inactive
same,Potency,[6],inactive
same,Potency,[7],inactive
same,Potency,[8],inactive
same,Potency,[9],inactive
same,Potency,[10],inactive
same,outcome,[11],inactive
same,Potency,[13],inactive
same,Potency,[14],inactive
same,Potency,[15],inactive
CC(C)C(=O)OCCOc1ccccc1,Potency,[1],inactive
same,Potency,[2],inactive
same,Potency,[3],inactive
same,Potency,[4],inactive
same,Potency,[5],inactive
same,Potency,[6],inactive
same,Potency,[7],inactive
same,Potency,[9],inactive
same,Potency,[10],inactive
same,outcome,[11],inactive
same,Potency,[12],inactive
same,Potency,[13],inactive
same,Potency,[14],inactive
same,Potency,[15],inactive
O=c1[nH][nH]c(=O)c2cc([N+](=O)[O-])ccc12,Potency,[1],inactive
same,Potency,[2],inactive
same,Potency,[3],inactive
same,Potency,[4],inactive
same,Potency,[5],inactive
same,Potency,[6],inactive
same,Potency,[7],inactive
same,Potency,[8],inactive
same,Potency,[9],inactive
same,Potency,[10],inactive
same,outcome,[11],inactive
same,Potency,[12],inactive
same,Potency,[13],inactive
same,Potency,[14],inactive
same,Potency,[15],inactive
O=c1[nH]c2cc(C(F)(F)F)c(N3CCOCC3)cc2n(CP(=O)(O)O)c1=O,Potency,[1],inactive
same,Potency,[2],inactive
same,Potency,[3],inactive
same,Potency,[4],inactive
same,Potency,[5],inactive
same,Potency,[6],inactive
same,Potency,[7],inactive
same,Potency,[9],inactive
same,Potency,[10],inactive
same,outcome,[11],inactive
same,Potency,[12],inactive
same,Potency,[13],inactive
same,Potency,[14],inactive
same,Potency,[15],inactive
